Laboratory results: PubChem BioAssay (Tox21)
Unmarked numbers belong to inactive results. Results filed as inconclusive are left out. Entries that show only a call come without a potency. The source made the active and inactive calls. Unless noted, calls follow the shape of the full dose curve.

Experiments:
[1] = Nuclear factor erythroid 2-related factor 2/antioxidant responsive element (Nrf2/ARE) small molecule agonists: qHTS cell viability counter screen in human keratinocytes (AID 1919968; active = well fitted curve in the direction sought with a large enough effect in the repeat runs; an effect the other way counts as inactive or inconclusive; also: nearly all actives have a fitted effect of over 55% in size; also: potency is read from the fitted curve at half-maximal effect)
Summary of the method: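 Stably transfected HaCaT (KeratinoSens), 1,500/well. Test agents in DMSO were applied for 23 h, 37 C/5% CO2. CellTiter-Fluor was incubated 1 h before the fluorescence read.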

[2] = Nuclear factor erythroid 2-related factor 2/antioxidant responsive element (Nrf2/ARE) small molecule agonists: luciferase reporter gene qHTS assay in human keratinocytes (AID 1919969); also: nearly all actives have a fitted effect of over 35% in size; also: potency is read from the fitted curve at half-maximal effect
[3] = target: Gonadotropin-releasing hormone receptor (Homo sapiens) (UniProt P30968); assay: Human gonadotropin-releasing hormone receptor (GnRHR) small molecule agonists, calcium flux assay in GnRHR-HEK293 cells (AID 1920063); also: nearly all actives have a fitted effect of over 35% in size
Summary of the method: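 Stable human GnRHR HEK293 line. 18 h plating, then calcium dye for 1 h at 37 C. Agonist-mode compound addition from DMSO stocks; fluorescence monitored 3 min.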

[4] = target: KiSS-1 receptor (Homo sapiens) (UniProt Q969F8); assay: Human kisspeptin (KISS1R) small molecule agonists, calcium flux assay in KISS1R-HEK293 cells (AID 1920064; active = well fitted curve in the direction sought with a large enough effect in the repeat runs; an effect the other way counts as inactive or inconclusive)
Summary of the method: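 After overnight (18 h) culture at 37 C/5% CO2, human KISS1R-HEK293 cells received calcium dye for 1 h, then test compound; emission at 540 nm (excitation 480 nm) was tracked for 3 min.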

[5] = G protein-coupled receptor (GPCR) small molecule agonists, calcium flux assay: HEK293 wild type cell line counter screen (AID 1920065)
Summary of the method: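 Following 18 h incubation at 37 C/5% CO2, plates got calcium dye for 1 h; compounds, ATP or DMSO were then pinned in and fluorescence followed kinetically (480/540 nm).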

[6] = p53 small molecule agonists, cell-based qHTS assay with human liver microsomes (AID 1963577)
Summary of the method: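 Cells carrying a p53-responsive bla reporter were rested 5 h (37 C, 5% CO2) before compound transfer. Human liver microsomes plus NADPH, 0.5 mg/mL final apiece, supplied metabolism during the 16 h 37 C exposure.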

[7] = p53 small molecule agonists, cell-based qHTS assay with rat liver microsomes (AID 1963578)
Summary of the method: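 Fluorescence from a beta-lactamase reporter under a p53 response element was measured after cells had been incubated 16 h at 37 C with test compound and rat liver microsomes plus NADPH (0.5 mg/mL final each).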

[8] = p53 small molecule agonists, cell-based qHTS assay: qHTS cell viability counter screen (AID 1963581); also: nearly all actives have a fitted effect of over 45% in size
Summary of the method: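 qHTS counter screen: 16 h compound exposure at 37 C of p53RE-bla HCT-116 cells (4,000 per well, seeded 5 h prior), cell viability by ATP luminescence.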

[9] = p53 small molecule agonists, cell-based qHTS assay (AID 1963582; active = well fitted activation curve with a large enough effect in the signal ratio in the repeat runs, not every such curve was filed as active; the % refers to the signal ratio)
Summary of the method: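 Measured: fluorescence from cleaved LiveBLAzer substrate. System: p53RE-bla cells, 16 h compound treatment at 37 C, 2 h substrate step at room temperature.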

[10] = target: 5-hydroxytryptamine receptor 2A (Homo sapiens) (UniProt P28223); assay: 5-hydroxytryptamine receptor 2A (HTR2A) small molecule antagonists, cell-based qHTS assay (AID 1963586); also: nearly all actives have a fitted effect of over 45% in size
Summary of the method: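 CHO cells stably expressing human HTR2A were plated for 18 h at 37 C, then loaded with calcium dye for 1 h. Compounds were preincubated 5 min at room temperature before DOI (4 nM solution) was added. Kinetic fluorescence was read for 3 min.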

[11] = target: 5-hydroxytryptamine receptor 2A (Homo sapiens) (UniProt P28223); assay: 5-hydroxytryptamine receptor 2A (HTR2A) small molecule agonists, cell-based qHTS assay (AID 1963587); also: nearly all actives have a fitted effect of over 30% in size; also: potency is read from the fitted curve at half-maximal effect
Summary of the method: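 Kinetic calcium-flux fluorescence (2 min, 1 sec intervals) after compound addition in agonist mode. HTR2A-CHO cells were cultured 18 h, then dye-loaded 1 h at 37 C.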

[12] = target: Muscarinic acetylcholine receptor M1 (Homo sapiens) (UniProt P11229); assay: Cholinergic receptor muscarinic 1 (CHRM1) small molecule antagonists, cell-based qHTS assay (AID 1963588); also: nearly all actives have a fitted effect of over 40% in size
Summary of the method: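 Compounds were tested at 15 concentrations in three independent runs. Dye-loaded CHRM1-CHO cells were exposed 5 min at room temperature before stimulation by acetylcholine added at 50nM. Intracellular calcium was read kinetically on FDSS for 3 min.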

[13] = target: Muscarinic acetylcholine receptor M1 (Homo sapiens) (UniProt P11229); assay: Cholinergic receptor muscarinic 1 (CHRM1) small molecule agonists, cell-based qHTS assay (AID 1963589); also: nearly all actives have a fitted effect of over 35% in size
Summary of the method: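 Kinetic fluorescence (1 s intervals) of calcium-sensitive dye in human M1 CHO cells after compound addition; cells pre-incubated 18 h at 37 C/5% CO2 and dye-loaded 1 h.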

[14] = cAMP Responsive Elements (CRE) small molecule antagonists, cell-based qHTS assay (AID 1963591; active = well fitted inhibition curve with a large enough effect in the signal ratio in the repeat runs, not every such curve was filed as active; the % refers to the signal ratio)
Summary of the method: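 Reporter line CRE-bla HEK 293T in dialyzed-FBS DMEM; cells preincubated 18 h, treated 3 h with compound plus NKH477 (0.25 uM final); LiveBLAzer FRET, 2 h RT.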

[15] = target: Beta-2 adrenergic receptor (Homo sapiens) (UniProt P07550); assay: Adrenergic beta2 receptor (ADRB2) small molecule antagonists, cell-based qHTS assay (AID 1963592); also: series mostly up to about 92 µM; nearly all actives have a fitted effect of over 50% in size
Summary of the method: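 Assay format: CHO-ADRB2 cells, 18-20hr seeding at 37C/5% CO2, then compound plus 1nM isoproterenol agonist mix for 0.5hr RT. Homogeneous time-resolved fluorescence cAMP detection after 1hr, expressed as 665/615 nm ratio.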

[16] = target: D(2) dopamine receptor (Homo sapiens) (UniProt P14416); assay: Dopamine D2 receptor (DRD2) small molecule agonists, cell-based qHTS assay (AID 1963594); also: nearly all actives have a fitted effect of over 35% in size
Summary of the method: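 cAMP accumulation in DRD2-HEK293 cells measured by HTRF after 1 h detection; compounds added 10 min before NKH477 (200nM […]) forskolin-analogue stimulation, 30 min at room temperature, with Ro20-1724 present at 0.1 mM final.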

[17] = cAMP Responsive Elements (CRE) small molecule agonists, cell-based qHTS assay (AID 1963590)
Summary of the method: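 Test agents in DMSO were incubated 3 h at 37 C/5% CO2 with CRE-bla HEK 293T cells seeded 18 h earlier; LiveBLAzer B/G FRET substrate was added and read after 2 h at room temperature.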

[18] = target: D(2) dopamine receptor (Homo sapiens) (UniProt P14416); assay: Dopamine D2 receptor (DRD2) small molecule antagonists, cell-based qHTS assay (AID 1963595; active = well fitted inhibition curve with a large enough effect in the signal ratio in the repeat runs, with a control signal flat; the % refers to the signal ratio; also: potency is read from the fitted curve at half-maximal effect)
Summary of the method: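 Cells were plated and grown for 24 h at 37 °C. Ro20-1724 (0.1 mM final) went in first, then compound for 10 min. NKH477 (200 nM) with quinpirole (12 nM) followed for 30 min at RT, then HTRF detection reagents for 1 h.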

[19] = p53 small molecule agonists, cell-based qHTS assay with human liver microsomes: qHTS cell viability counter screen (AID 1963579); also: nearly all actives have a fitted effect of over 45% in size; also: potency is read from the fitted curve at half-maximal effect
Summary of the method: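 Seed p53RE-bla cells at 4,000 per well; incubate 5 h at 37 C; add compound, human liver microsomes and NADPH; incubate 16 h at 37 C; add CellTiter-Glo; after 30 min at room temperature, read luminescence.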

[20] = target: Beta-2 adrenergic receptor (Homo sapiens) (UniProt P07550); assay: Adrenergic beta2 receptor (ADRB2) small molecule agonists, cell-based qHTS assay (AID 1963593);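 also: CHO cells stably overexpressing human ADRB2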
Summary of the method: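 CHO cells stably over-expressing ADRB2 were plated overnight at 37C, then dosed with compounds plus a stimulation mix containing 100uM IBMX and 25uM Ro-20-1724 for 0.5hr at room temperature. cAMP was measured by HTRF competition, 1hr.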

Chain of Beta-2 adrenergic receptor (Homo sapiens) (P07550 whole entry, looked up): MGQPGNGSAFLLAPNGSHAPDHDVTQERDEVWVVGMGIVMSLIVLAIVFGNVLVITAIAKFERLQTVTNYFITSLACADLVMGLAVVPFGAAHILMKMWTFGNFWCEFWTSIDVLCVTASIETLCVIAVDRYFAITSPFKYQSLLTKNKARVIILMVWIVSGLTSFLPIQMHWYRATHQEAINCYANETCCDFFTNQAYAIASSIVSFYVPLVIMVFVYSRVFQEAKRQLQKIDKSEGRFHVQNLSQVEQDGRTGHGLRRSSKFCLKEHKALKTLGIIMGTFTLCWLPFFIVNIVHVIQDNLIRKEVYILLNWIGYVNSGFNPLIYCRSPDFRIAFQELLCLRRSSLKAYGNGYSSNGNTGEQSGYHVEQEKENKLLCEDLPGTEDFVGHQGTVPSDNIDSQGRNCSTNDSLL
Chain of D(2) dopamine receptor (Homo sapiens) (P14416 whole entry, looked up): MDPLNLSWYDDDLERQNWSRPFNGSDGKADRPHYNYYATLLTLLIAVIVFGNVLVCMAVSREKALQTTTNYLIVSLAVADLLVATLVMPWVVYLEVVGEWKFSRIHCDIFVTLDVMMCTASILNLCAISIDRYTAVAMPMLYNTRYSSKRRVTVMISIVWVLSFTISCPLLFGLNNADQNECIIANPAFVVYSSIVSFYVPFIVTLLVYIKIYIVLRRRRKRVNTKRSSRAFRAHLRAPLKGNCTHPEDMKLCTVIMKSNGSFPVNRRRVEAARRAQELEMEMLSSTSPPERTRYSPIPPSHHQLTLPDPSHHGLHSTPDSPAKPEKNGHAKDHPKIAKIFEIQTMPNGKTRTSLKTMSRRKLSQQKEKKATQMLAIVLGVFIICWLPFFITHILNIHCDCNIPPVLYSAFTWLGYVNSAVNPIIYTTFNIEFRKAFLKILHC
Chain of 5-hydroxytryptamine receptor 2A (Homo sapiens) (P28223 whole entry, looked up): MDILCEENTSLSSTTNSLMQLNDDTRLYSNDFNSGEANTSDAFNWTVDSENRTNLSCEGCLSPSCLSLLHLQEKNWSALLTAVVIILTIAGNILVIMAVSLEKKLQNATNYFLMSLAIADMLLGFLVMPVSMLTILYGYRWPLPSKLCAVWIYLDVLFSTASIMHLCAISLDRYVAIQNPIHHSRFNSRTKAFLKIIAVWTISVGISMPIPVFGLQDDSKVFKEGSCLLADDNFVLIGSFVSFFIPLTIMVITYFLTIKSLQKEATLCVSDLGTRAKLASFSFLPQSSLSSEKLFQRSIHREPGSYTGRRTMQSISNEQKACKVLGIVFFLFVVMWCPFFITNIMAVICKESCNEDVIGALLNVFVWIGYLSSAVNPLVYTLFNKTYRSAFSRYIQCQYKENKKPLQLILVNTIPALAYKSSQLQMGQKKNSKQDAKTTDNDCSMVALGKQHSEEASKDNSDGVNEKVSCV
Chain of Muscarinic acetylcholine receptor M1 (Homo sapiens) (P11229 whole entry, looked up): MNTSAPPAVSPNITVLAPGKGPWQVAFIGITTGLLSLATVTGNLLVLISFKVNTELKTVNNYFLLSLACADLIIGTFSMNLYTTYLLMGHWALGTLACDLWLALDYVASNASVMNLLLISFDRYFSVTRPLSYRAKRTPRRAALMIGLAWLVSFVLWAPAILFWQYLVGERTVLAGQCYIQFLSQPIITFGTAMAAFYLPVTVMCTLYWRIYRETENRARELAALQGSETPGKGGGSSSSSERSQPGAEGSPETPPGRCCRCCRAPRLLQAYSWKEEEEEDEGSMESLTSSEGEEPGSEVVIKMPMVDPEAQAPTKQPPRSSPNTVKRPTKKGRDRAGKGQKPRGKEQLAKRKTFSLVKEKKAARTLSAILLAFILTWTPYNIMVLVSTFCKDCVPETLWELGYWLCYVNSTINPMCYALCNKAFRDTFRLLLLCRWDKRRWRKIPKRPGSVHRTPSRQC
Chain of KiSS-1 receptor (Homo sapiens) (Q969F8 whole entry, looked up): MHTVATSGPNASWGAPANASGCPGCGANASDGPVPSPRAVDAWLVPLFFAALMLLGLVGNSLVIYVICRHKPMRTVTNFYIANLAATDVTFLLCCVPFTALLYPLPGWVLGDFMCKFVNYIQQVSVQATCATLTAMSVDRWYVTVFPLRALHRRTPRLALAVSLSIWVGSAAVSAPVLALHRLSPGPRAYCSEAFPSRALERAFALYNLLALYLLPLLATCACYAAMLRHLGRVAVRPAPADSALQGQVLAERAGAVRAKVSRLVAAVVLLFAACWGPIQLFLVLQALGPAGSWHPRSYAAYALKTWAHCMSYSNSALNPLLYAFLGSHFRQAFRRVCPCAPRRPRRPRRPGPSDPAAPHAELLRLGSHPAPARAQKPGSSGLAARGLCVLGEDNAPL
Chain of Gonadotropin-releasing hormone receptor (Homo sapiens) (P30968 whole entry, looked up): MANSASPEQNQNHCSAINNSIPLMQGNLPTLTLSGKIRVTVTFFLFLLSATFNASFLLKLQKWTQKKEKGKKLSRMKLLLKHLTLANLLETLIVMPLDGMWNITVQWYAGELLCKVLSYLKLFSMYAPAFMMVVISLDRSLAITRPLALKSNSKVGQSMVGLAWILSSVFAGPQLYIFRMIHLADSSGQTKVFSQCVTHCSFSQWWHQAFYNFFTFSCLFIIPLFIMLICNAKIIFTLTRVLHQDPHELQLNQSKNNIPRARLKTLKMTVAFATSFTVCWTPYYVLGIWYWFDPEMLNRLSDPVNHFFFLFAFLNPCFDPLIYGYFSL

Row | SMILES | Potency [1] | Potency [2] | Potency [3] | outcome [4] | outcome [5] | Potency [6] | Potency [7] | Potency [8] | Potency [9] | Potency [10] | Potency [11] | Potency [12] | Potency [13] | Potency [14] | Potency [15] | Potency [16] | Potency [17] | Potency [18] | Potency [19] | Potency [20]
1 | CC(=O)C1CCCCC1=O (stereo not given) | inactive | inactive | inactive | inactive | inactive | inactive | inactive | inactive | inactive | inactive | inactive | inactive | inactive | inactive | inactive | inactive | – | – | – | –
2 | CN1C(=O)c2ccc([N+](=O)[O-])cc2C1=O | inactive | inactive | inactive | inactive | inactive | inactive | inactive | inactive | inactive | inactive | inactive | inactive | inactive | inactive | inactive | – | inactive | inactive | – | –
3 | C[N+](C)(C)CCCCCCCCCC[N+](C)(C)C | inactive | inactive | inactive | inactive | inactive | inactive | inactive | inactive | inactive | inactive | inactive | inactive | inactive | inactive | inactive | inactive | inactive | inactive | – | –
4 | NC1[C@H]2CN(c3nc4c(cc3F)c(=O)c(C(=O)O)cn4-c3ccc(F)cc3F)C[C@@H]12 (stereo not given in full) | inactive | inactive | inactive | inactive | inactive | inactive | inactive | inactive | – | – | – | – | – | – | inactive | inactive | – | inactive | inactive | –
5 | CCCOC(=O)c1ccc(O)cc1 | inactive | 27.3 µM (active) | inactive | inactive | inactive | inactive | inactive | – | – | inactive | inactive | inactive | inactive | inactive | – | inactive | inactive | inactive | inactive | –
6 | CCCCCCCCCCCCN1CCOCC1 | inactive | inactive | inactive | inactive | inactive | inactive | inactive | – | inactive | inactive | – | inactive | inactive | inactive | inactive | inactive | inactive | inactive | inactive | inactive
7 | O=C(Nc1ccc(Cl)c(Cl)c1)C1CC1 | inactive | inactive | inactive | inactive | inactive | inactive | inactive | inactive | inactive | inactive | inactive | inactive | inactive | inactive | inactive | inactive | inactive | inactive | – | –
8 | CCCC(c1cc(C(C)(C)C)c(O)cc1C)c1cc(C(C)(C)C)c(O)cc1C | 6.94 µM (active) | inactive | inactive | inactive | inactive | inactive | inactive | – | – | inactive | 9.89 µM (active) | inactive | inactive | – | inactive | inactive | – | 24.6 µM (active) | 9.24 µM (active) | –
